# According to PubChem BioAssay (Tox21):
# Unmarked numbers belong to inactive results. The source made the active and inactive calls. Unless noted, calls come from the whole dose curve.
# Biological target: Estrogen receptor (Homo sapiens) (UniProt P03372)
# Assay: qHTS assay to identify small molecule antagonists of the estrogen receptor alpha (ER-alpha) signaling pathway (AID 743069; active = well fitted curve in the direction sought with a large enough effect in the signal ratio in the repeat runs, not every such curve was filed as active; inconclusive = weak or mixed curves, or effect the other way; inactive = no such curve, though single readings can be large or run the other way; the % refers to the signal ratio; note: potency is the fitted concentration of half-maximal effect)
# Conditions: HEK293 ER-alpha-UAS-bla, beta-lactamase ratio, antagonist mode; series mostly up to 69.4 µM; activity, negative = inhibition: at the top concentration
# In short: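 Beta-lactamase FRET fluorescence is read after 2 hr at room temperature with LiveBLAzer B/G substrate. Before that, ER-alpha-bla HEK293 cells sit 4 hr after plating, then receive compound plus 17beta-estradiol and incubate 18 hr at 37C.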
# % is set by controls: 0 for no effect and ±100 for the full control effect.
# Estrogen receptor (Homo sapiens), sequence (P03372 whole entry, looked up): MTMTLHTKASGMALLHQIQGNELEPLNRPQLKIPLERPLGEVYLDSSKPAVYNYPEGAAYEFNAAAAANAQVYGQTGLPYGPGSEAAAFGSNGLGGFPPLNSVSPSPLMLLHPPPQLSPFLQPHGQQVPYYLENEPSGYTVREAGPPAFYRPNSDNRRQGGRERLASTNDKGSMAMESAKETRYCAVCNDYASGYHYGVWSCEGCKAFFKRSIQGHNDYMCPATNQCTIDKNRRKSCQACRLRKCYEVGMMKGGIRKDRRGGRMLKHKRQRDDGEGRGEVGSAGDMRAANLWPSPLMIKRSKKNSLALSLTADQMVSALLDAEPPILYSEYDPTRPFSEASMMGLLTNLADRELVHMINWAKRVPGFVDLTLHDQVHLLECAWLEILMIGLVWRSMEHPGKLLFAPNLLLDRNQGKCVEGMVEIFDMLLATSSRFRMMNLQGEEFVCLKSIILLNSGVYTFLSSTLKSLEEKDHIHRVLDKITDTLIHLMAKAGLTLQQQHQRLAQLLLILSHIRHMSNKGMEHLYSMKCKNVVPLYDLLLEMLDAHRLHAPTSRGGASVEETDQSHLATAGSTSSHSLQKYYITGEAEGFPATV
SMILES,"activity, negative = inhibition",Potency
C[C@@H](O)[C@H]1C(=O)N2C(C(=O)O)=C(S[C@@H]3CN[C@H](CNS(N)(=O)=O)C3)[C@H](C)[C@H]12,-12.5%,–
COc1ccc(C(=O)c2ccc(C)cc2)c(O)c1,–,inactive
O=C(O)c1cc(C(=O)O)c(C(=O)O)cc1C(=O)O,-3.16%,–
OCCc1ccncc1,8.38%,–
CC(C)(C(=O)O)c1ccc(C(O)CCCN2CCC(C(O)(c3ccccc3)c3ccccc3)CC2)cc1 (stereo not drawn),-16.8%,–
C1CCN(CN2CCCCC2)CC1,-14%,–
CCCCCCCCCCCCSC#N,-32.8%,–
COc1cc(CNC(=O)CCCC/C=C/C(C)C)ccc1O,14%,–
CC(C)C[C@H](NC(=O)[C@H](Cc1ccccc1)NC(=O)c1cnccn1)B(O)O,–,67.4 nM [inconclusive] (active)
CC(=O)c1ccc(Cl)c(Cl)c1Cl,25.4%,–
C=CCCC,-11.8% [at 79.1 µM],–
CC(C)CC(C)(C)C,-8.39% [at 79.1 µM],–
O=C1OC(=O)C2CC=CCC12 (stereo not drawn),16.4% [at 79.1 µM],–
SCCOCCOCCS,29.9%,–
S=c1[nH][nH]c(=S)s1,21.3%,–
CC(C)(C)c1ccc(CCC=O)cc1,51.7%,–
Cc1nc2sccn2c(=O)c1CCN1CCC(=C(c2ccc(F)cc2)c2ccc(F)cc2)CC1,-22.6%,–
O=C(O)c1ccccc1-n1cc(C(=O)O)c(=O)c2cc(Nc3c(F)cc(F)cc3Cl)c(Cl)cc21,28.4%,–
NC(=O)c1ccccc1,0.65% [at 79.1 µM],–
CCN(CCCCOC(=O)c1ccc(OC)c(OC)c1)C(C)Cc1ccc(OC)cc1 (stereo not drawn),18.9% [at 32.6 µM],–

# System: not listed separately
# Assay: qHTS assay to identify small molecule antagonists of the estrogen receptor alpha (ER-alpha) signaling pathway - cell viability counter screen (AID 743074);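 note: HEK293 cells carrying ER-alpha-UAS-bla reporter stimulated with 17beta-estradiol; nearly all actives have a fitted effect of over 45% in size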
# Conditions: ERalpha-bla HEK293 viability, CellTiter-Glo luminescence, 18 h; series mostly up to 69.4 µM; activity, negative = cytotoxicity: at the top concentration
SMILES,"activity, negative = cytotoxicity",outcome
C=CC(C)(O)CC/C=C(/C)CCC=C(C)C (stereo not drawn),7.23%,–
CC/C=C/CCO,-13.6% [at 79.1 µM],–
C[C@@H](O)[C@H]1C(=O)N2C(C(=O)O)=C(S[C@@H]3CN[C@H](CNS(N)(=O)=O)C3)[C@H](C)[C@H]12,-9.58%,–
O=C(NC1CCN(CCc2c[nH]c3ccccc23)CC1)c1ccccc1,15.8%,–
Cc1c(-c2cccnc2)c2ccccc2n1CCCCC(=O)O,13.4%,–
COc1ccc(C(=O)c2ccc(C)cc2)c(O)c1,–,inactive
O=C(O)c1cc(C(=O)O)c(C(=O)O)cc1C(=O)O,-2.5%,–
OCCc1ccncc1,9.15%,–
CC(C)(C(=O)O)c1ccc(C(O)CCCN2CCC(C(O)(c3ccccc3)c3ccccc3)CC2)cc1 (stereo not drawn),-14.5%,–
C1CCN(CN2CCCCC2)CC1,10.4%,–
O=C1c2ccccc2C(=O)c2c1ccc(O)c2O,23.4%,–
CCCCCCCCCCCCSC#N,-8.06%,–
COc1cc(CNC(=O)CCCC/C=C/C(C)C)ccc1O,–,inactive
C/C=C1\[C@H]2C=C(C)C[C@]1(N)c1ccc(=O)[nH]c1C2,-16.8%,–
Cc1cc(SC2=C(O)C[C@@](CCc3ccc(N)cc3)(C(C)C)OC2=O)c(C(C)(C)C)cc1CO,-14.8%,–
CC(C)C[C@H](NC(=O)[C@H](Cc1ccccc1)NC(=O)c1cnccn1)B(O)O,-24.2%,–
CC/C=C\CCO,7.65%,–

SMILES,"activity, negative = cytotoxicity",outcome
CC(=O)c1ccc(Cl)c(Cl)c1Cl,-11.2%,–
C[C@H](CN1CCCC1)C(=O)c1ccc(C(F)(F)F)cc1,13.1%,–
C=CCCC,17.6% [at 79.1 µM],–
CC(=O)Nc1ccccc1O,4.01%,–
O=C(O)CNc1ccccc1,-17.4%,–
CC(C)CC(C)(C)C,7.66% [at 79.1 µM],–
O=C1OC(=O)C2CC=CCC12 (stereo not drawn),23.8% [at 79.1 µM],–
SCCOCCOCCS,13%,–
S=c1[nH][nH]c(=S)s1,-16.3%,–
CC(C)(C)c1ccc(CCC=O)cc1,16.3%,–
Cc1nc2sccn2c(=O)c1CCN1CCC(=C(c2ccc(F)cc2)c2ccc(F)cc2)CC1,-21.6%,–
O=C(O)c1ccccc1-n1cc(C(=O)O)c(=O)c2cc(Nc3c(F)cc(F)cc3Cl)c(Cl)cc21,11.7%,–
NC(=O)c1ccccc1,7.12% [at 79.1 µM],–
Cc1ccc(NC(=O)c2ccc(CN3CCN(C)CC3)cc2)cc1Nc1nccc(-c2cccnc2)n1,-13.3%,–
CCC(C)C1N=C(C)C(C)S1 (stereo not drawn),-2.32%,–
CCN(CCCCOC(=O)c1ccc(OC)c(OC)c1)C(C)Cc1ccc(OC)cc1 (stereo not drawn),22.9% [at 32.6 µM],–
